Screen size: about 190,000 compounds; about 570 (0.3%) were called active.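 Rule for the calls: active = z-score above 3 at 5 µM with at least 500 cells counted in the well; inconclusive = wells under 500 cells, flagged as cytotoxic or low count; inactive = the rest.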 Many of the other results were omitted from the sample, so actives are more common in it than they were.
Test: insulin promoter activators in MIN6 cells, imaging, high-content screening, mouse beta cells (AID 1625);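 for cell count: total cells summed across four imaged fields per well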
Conditions: MIN6 insulin promoter-GFP reporter, at 5 µM; cell count: measured here: cytotoxicity, nuclei count; z-score: stronger effect = higher value

Compound | cell count | z-score
CCOC(=O)C1CCN(C(=O)Nc2ccc(C)c(Cl)c2)CC1 | 1020 cells | -0.22 (inactive)
CN(CCCNC(=O)CN1C(=O)CC(C)(C)S(=O)(=O)c2ccccc21)C1CCCCC1 | 1010 cells | 3.03 (active)
CC1=C(C(N)=O)C(c2sccc2C)n2nnnc2N1 (centres undefined) | 787 cells | 1.11 (inactive)
Fc1ccc(/C=N/Nc2nc(-c3cccnc3)nc3ccccc23)cc1 | 1030 cells | -0.09 (inactive)
CCc1nnc(NC(=O)Cc2cccs2)s1 | 1560 cells | 0.7 (inactive)
CCc1nnc(NC(=O)CCC(=O)NCc2ccccc2OC)s1 | 1600 cells | 4.05 (active)
Cc1cc(C)cc(NC(=O)C2CCN(c3nc(C)cc(C)n3)CC2)c1 | 1460 cells | -0.69 (inactive)
COc1ccc(C2C(C(=O)N3CCN(c4ccc(OC)cc4)CC3)c3ccccc3C(=O)N2C)cc1 (centres undefined) | 1330 cells | -1.17 (inactive)
Cc1ccccc1Cn1c2ccccc2c2cnn(CC(=O)NCc3ccco3)c(=O)c21 | 1130 cells | -0.15 (inactive)
O=C(O)CC1=C(Nc2ccccc2)C(=O)N(c2ccccc2)C1c1ccc(Cl)cc1 (centres undefined) | 1370 cells | -0.28 (inactive)
Cc1ccc(C(=O)NC(=S)Nc2ccc(N3CCOCC3)cc2)cc1 | 1440 cells | -0.06 (inactive)
O=C(NN1C(=O)C2C(C1=O)C1C=CC2C12CC2)c1ccccc1Cl (centres undefined) | 1130 cells | -0.03 (inactive)

— PubChem BioAssay AID1625 (Sanford-Burnham Center for Chemical Genomics, 2009)
